This is part of a sample that, as a whole, favours compounds with a hit. Of some 83,000 tested, about 20% had one in any assay.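 48-hour exposure, single concentration, 96-well plates; percent growth endpoint where 0 means no net growth. Active: below 10.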 Values without a mark were called inactive. Calls of active or inactive are those of the source.

The record followed here is PubChem BioAssay (NCI).

What all share (assay): NCI-60 one-dose screen, 48 h (100 = growth as untreated, 0 = no growth, -100 = all killed)
What all share (conditions): 10 µM unless noted

Assay [1] has as its system HCT-15 colon.
Assay [2] deals with HT29 colon.
The subject of assay [3] is SNB-75 CNS.
Assay [4] relates to SNB-19 CNS.
The subject of assay [5] is U251 CNS.
In assay [6] the test system is PC-3 prostate.
The test system of assay [7] is SK-MEL-5 melanoma.
In assay [8] the test system is UACC-62 melanoma.
Assay [9] deals with LOX IMVI melanoma.
Assay [10] concerns SK-MEL-28 melanoma.

`COc1cccc(/C=N/C(=S)NC2(C)C3CCC(C3)C2(C)C)c1O` (stereo not given): the growth in [1] is 32.5%; in assay [2], 101%; in [3], 90.8%; in assay [4], 82.9%; in assay [5], 48.7%; in [6], 65.9%. Moreover, the growth in assay [7] is 88.6%; in [8], 94.5%; in assay [9] it was 70.8%; in assay [10], 102%.
With `O=S(c1ccccc1)c1ccc2nnnn2n1` (stereo not given), the growth in assay [1] is 79.8%; in assay [2] it was 92%; in assay [3], 107%; in assay [4], 107%; in [5], 103%; in assay [6], 96.6%. Further, the growth was 99.8% in [7], 98.6% in [8], 89.7% in assay [9] and 105% in [10].
For `CCOC(=O)c1noc2c1CCc1cn(Cc3cc(OC)cc(OC)c3)cc1-2`, the growth in [1] is 96.4%; in assay [2], 75.4%; in assay [3], 95.8%; in [4], 113%; in [5], 110%; in assay [6], 92.8%. The growth is 101% in assay [7], 103% in [8], 95.5% in assay [9] and 105% in [10].
Consider `COc1ccc(Cl)cc1NC(=O)c1cc2c(n1C)-c1nc(NC(=O)C(C)(C)C)sc1CC2`, for which the growth in assay [1] is 89.4%; in assay [2], 79.2%; in assay [3], 83.1%; in assay [4], 106%; in [5] it was 88.4%; in assay [6], 71.7%. Further, the growth in [7] was 79.7%; in assay [8], 87.7%; in assay [9] it was 93.9%; in assay [10], 92.4%.
Turning to `O=C1OC(=O)C2C3CC(c4ccccc43)C12` (stereo not given), the growth is 94.5% in assay [1]; 112% in assay [2]; 89.4% in assay [3]; 107% in assay [4]; 97.4% in assay [5]; 92.1% in assay [6]. For the same compound, the growth was 112% in assay [7], 105% in [8], 103% in [9] and 116% in [10].
For `CCN(CC)C(=O)C1CCN(C(=O)c2ccccc2)CC1`, the growth in assay [1] is 104%; in assay [2], 104%; in assay [3] it was 94%; in assay [4], 100%; in [5], 101%; in [6], 96.9%. Moreover, the growth in [7] was 101%; in assay [8], 97.2%; in [9], 96.7%; in assay [10], 107%.
As for `COc1cc(Br)c(-c2nc(-c3ccccc3)c(-c3ccccc3)n2Cc2ccccc2)cc1OC`, the growth in [1] was 47.4%; in assay [2] it was 32.3%; in assay [3], 86.7%; in assay [4], 67.2%; in [5], 64.1%; in [6], 29.7%. Also, the growth was 54% in assay [7], 53.1% in assay [8], 61.3% in assay [9] and 91.1% in assay [10].
Turning to `COc1cccc(-c2nc3sccn3c2-c2ccnc(NCCNC(=O)c3ccccc3)n2)c1`, the growth is 81.9% in assay [1]; 53.5% in assay [2]; 92.6% in assay [3]; 110% in assay [4]; 102% in assay [5]; 79.7% in assay [6]. Further, the growth in assay [7] is 55.3%; in [8] it was 24.6%; in assay [9], 54.7%; in assay [10], 64.2%.
With `Cc1nccc2c3ccc(OCc4cn(Cc5ccc(Br)cc5)nn4)cc3n(CCCc3ccccc3)c12`, the growth in assay [1] is 92.8%; in assay [2], 80.7%; in assay [3], 42.3%; in assay [4], 47.3%; in assay [5], 82.3%; in assay [6] it was 77.9%. Also, the growth in [7] is 81.1%; in assay [8], 82.1%; in assay [9] it was 93.3%; in [10] it was 99.4%.
For the compound `CN1C(=O)C2(NN=C(c3cccc4ccccc34)S2)c2ccccc21` (stereo not given), the growth in [1] was 28.3%; in assay [2], 50.8%; in assay [3], 73.4%; in [4] it was 33.7%; in [5], 9.26% (active); in [6], 19.7%. In addition, the growth in assay [7] is 41.8%; in [8] it was 17.2%; in assay [9], 31.3%; in [10] it was 32.4%.
Regarding `O=c1nc(N2CCOCC2)oc2c(-c3cccc4ccccc34)cccc12`, the growth in assay [1] is 93.3%; in assay [2] it was 89.6%; in assay [3], 46.9%; in [4] it was 91.8%; in assay [5], 85.8%; in assay [6], 59.7%. The growth in [7] is 79.2%; in assay [8], 54.4%; in assay [9], 80.1%; in assay [10], 94.4%.
Take `CCc1cccc(-c2ccccc2)c1`: the growth was 103% in assay [1]; 114% in assay [2]; 105% in assay [3]; 107% in assay [4]; 106% in assay [5]; 99% in assay [6]. The growth is 111% in assay [7], 103% in [8], 109% in assay [9] and 120% in [10].
For the compound `Cn1c2ccccc2c2ssc(=S)c21`, the growth in [1] was 92.1%; in [2], 110%; in assay [3], 99.3%; in assay [4], 100%; in assay [5] it was 96.2%; in [6], 101%. Moreover, the growth in [7] was 89.8%; in assay [8] it was 95.8%; in assay [9] it was 91.9%; in assay [10], 108%.
As for `CC(=O)Oc1ccc(C(OC(C)=O)OC(C)=O)cc1`, the growth in [1] is 102%; in [2], 99.8%; in [3], 106%; in assay [4] it was 104%; in assay [5], 106%; in assay [6] it was 104%. Also, the growth in assay [7] is 105%; in [8], 101%; in assay [9], 99.2%; in assay [10], 107%.
